Values without a mark were called inactive. How the calls were made is not given here.

The nature of this assay: P. aeruginosa biofilm formation inhibitors, primary screen, PAO1 strain, BacTiter-Glo luminescence, LB-PBS (AID 1144). The settings on record: 12 h, higher = more signal.
On to `C[C@@H](c1ccccc1)N1C(=O)[C@H]2[C@H]3[C@H](O)[C@H](O)CC(=NO[C@@H]4O[C@H](CO)[C@@H](O)[C@H](O)[C@H]4O)[C@H]3CC[C@H]2C1=O`, for which the z-score is -0.104.
For the molecule `CCOC(=O)CCN1C(=O)[C@H]2[C@H]3[C@H](O)[C@H](O)CC(=NOCc4ccccc4)[C@H]3CC[C@H]2C1=O`, the z-score was 1.14.
To `CO[C@H]1COC(=O)[C@@H](C)COC(=O)[C@H](COCc2ccccc2)NC(=O)CC=C[C@H]1C` belongs -1.04.
For the molecule `COc1cccc([C@H]2Oc3ccc(OC)cc3C(=NO[C@@H]3O[C@H](COC(C)=O)[C@@H](OC(C)=O)[C@H](OC(C)=O)[C@H]3OC(C)=O)[C@@H]2O)c1`, the z-score is 0.0537.
To `CCOC(=O)[C@H](CC(C)C)NC(=O)CCC1CC(OC(=O)NCc2ccc3c(c2)OCO3)CC2(CCCC(COC(=O)NCc3cccc(C(F)(F)F)c3)O2)O1` (stereo partly drawn) belongs -0.67; to `CCN1C(=O)[C@H]2[C@H]3[C@H](O)[C@H](O)CC(=NOCC(C)C)[C@@H]3CC[C@H]2C1=O`, 0.258.
To `COC(=O)[C@H](C)NC(=O)CCC1CC(OC(=O)NCCc2ccc(F)cc2)CC2(CCCC(COC(=O)NCCC(C)C)O2)O1` (stereo partly drawn) belongs -1.41.
To `C=CC[C@@H]1C=C[C@H](ON=C(C)CCN2CCc3nc(-c4ccccc4)c(-c4ccccc4)cc3C2)[C@@H](CO)O1` belongs -0.117.

(Values after PubChem BioAssay.)
